Results on 60 molecules are retold here after PubChem BioAssay AID1851 (National Center for Advancing Translational Sciences (NCATS), 2009).

A word on the AC50: it is the concentration at which the activity in the assay is half-maximal.

Values joined by “and” are separate entries in the source; they are usually repeats but may differ in a detail not shown here. Identical values can stand only once. About 5,800 (36%) of roughly 16,000 compounds were called active. Roughly 23% stayed inconclusive and do not appear here. Calls come from the whole dose curve; as a rule, active = well fitted curve in the direction sought with a large enough effect; inconclusive = small, poorly fitted or top-dose-only effect, or effect the other way; inactive = no such curve, though single readings can be large or run the other way. Some of the results follow. A structure can be active in one record and inactive in another.
% is set by controls: 0 for no effect and ±100 for the full control effect.

Sequence of Cytochrome P450 2C19 (Homo sapiens) (P33261 whole entry, looked up): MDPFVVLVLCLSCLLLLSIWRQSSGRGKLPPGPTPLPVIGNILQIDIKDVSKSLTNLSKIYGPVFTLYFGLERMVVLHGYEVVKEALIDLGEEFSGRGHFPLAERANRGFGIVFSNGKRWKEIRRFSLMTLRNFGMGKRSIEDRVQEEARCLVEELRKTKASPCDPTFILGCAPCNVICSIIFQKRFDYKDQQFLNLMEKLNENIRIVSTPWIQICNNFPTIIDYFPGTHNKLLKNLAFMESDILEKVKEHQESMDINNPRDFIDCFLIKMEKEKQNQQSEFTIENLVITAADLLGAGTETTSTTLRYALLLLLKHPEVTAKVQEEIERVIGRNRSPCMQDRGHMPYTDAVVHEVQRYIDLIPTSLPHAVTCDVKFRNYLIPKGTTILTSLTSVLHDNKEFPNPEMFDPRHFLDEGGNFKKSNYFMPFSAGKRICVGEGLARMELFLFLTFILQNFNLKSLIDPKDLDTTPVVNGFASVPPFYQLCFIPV

The test addresses Cytochrome P450 2C19 (Homo sapiens) (UniProt P33261). Briefly: Cytochrome panel assay with activity outcomes. The following applies: recombinant CYP, pro-luciferin dealkylation, luminescence, p450-cyp2c19; series mostly up to 57.1 µM; activity, negative = inhibition: at the top concentration.
Take `CC1CCN(c2ccc(/C=N/n3nnnc3N)cc2[N+](=O)[O-])CC1`: the “activity, negative = inhibition” value was -38.1% (inactive).
On to `CC(=O)NS(=O)(=O)c1ccc(NC(=O)NC2CCCCC2)cc1`, for which the “activity, negative = inhibition” value is -8.77% (inactive).
As for `C#CCCCO/N=C1/[C@H]2O[C@@H]2[C@@H](O)[C@H]2[C@H]1CCn1c(=O)n([C@@H](CC)c3ccccc3)c(=O)n12`, the activity, negative = inhibition was -6.75% [at 11.4 µM] (inactive).
With `CCOc1ccc(N2C(=O)CS/C2=N/NC(=O)COc2ccc3ccccc3c2)cc1`, the AC50 was 15.8 µM (active).
Still for that read-out and setting: the value for `CCCCCCCCCCCCCCC[C@@H](O)[C@@H](N)CO` was “inactive”; that for `CCN(CC)S(=O)(=O)c1ccc(OC)c(NC(=O)c2cc([N+](=O)[O-])ccc2Cl)c1` was “inactive”; that for `COc1ccccc1CNc1ccnc(-c2ccoc2)n1` was 7.94 µM (active).
Consider `O=S(=O)(Nc1ccc(Cc2ccncc2)cc1)c1ccc(Cl)c(Cl)c1`, for which the AC50 was 0.0251 µM (active).
As to `O=[N+]([O-])c1ccc2nc(-c3ccccc3)n(OCc3ccc(Cl)cc3)c2c1`, the AC50 was 1.58 µM (active).
On the same count and under the same terms, for `O=C(NC1CCCCC1)C(c1cccs1)N(Cc1cccs1)C(=O)c1ccco1` (stereo not given) the value was 1.58 µM (active).
In the case of `CCCCCCCCCCCCCC(=O)O[C@H](CC(=O)O)C[N+](C)(C)C`, the “activity, negative = inhibition” value is -17.7% (inactive).
As to `Clc1cccc(Nc2nnc(-c3ccccc3)c3ccccc23)c1`, the AC50 is 0.794 µM (active).
On to `COC(=O)C(NC(=O)c1ccc(Cl)cc1)(Nc1nc(C)cs1)C(F)(F)F` (stereo not given), for which the AC50 was 5.01 µM (active).
Consider `Cc1nc2ncnn2c(C)c1CCC(=O)Nc1ccc(S(=O)(=O)N2CCCCCC2)cc1`, for which the “activity, negative = inhibition” value is -27.7% (inactive).
In the case of `COCCn1c(=O)c(-c2ccc(OC)cc2)nc2cnc(N3CCNCC3)nc21`, the “activity, negative = inhibition” value was -6.8% (inactive).
Same read-out and setting: the value for `CCCNC(=O)N1N=C(c2ccc(N)cc2)c2cc3c(cc2[C@H]1C)OCO3` was -37.3% (inactive).
In the case of `O=C(NNC(=S)Nc1ccccc1)c1ccco1`, the “activity, negative = inhibition” value is 21.4% (inactive).
For the molecule `Cc1ccccc1-c1nc(CS(=O)CC(=O)NCCN2CCN(Cc3ccccc3)CC2)c(C)o1` (stereo not given), the AC50 is 17.8 µM (active).
For `CCOC(=O)CCN1C(=O)[C@H]2[C@H]3[C@H](O)[C@H](O)C/C(=N/OC[C@@H](O)COCc4ccco4)[C@H]3CC[C@@H]2C1=O`, the “activity, negative = inhibition” value is 34% [at 11.4 µM] (inactive).
Regarding `Cc1ccc(C)c(N2CCN(C(=O)c3ccc4nc(-c5ccco5)c(-c5ccco5)nc4c3)CC2)c1`, the AC50 was 8.91 µM (active).
`O=C(CCCN1CC=C(n2c(=O)[nH]c3ccccc32)CC1)c1ccc(F)cc1`: the activity, negative = inhibition is -2.46% [at 25.6 µM] (inactive).
The same measure, in the same setting: for `NC(=O)CCCC1=NS(=O)(=O)c2ccccc2N1` the value was -11.7% (inactive).
For the molecule `CCOC(=O)C1=C(CSc2nc(-c3ccccc3)ccc2C#N)OC(N)=C(C#N)C1c1ccc(OC)cc1` (stereo not given), the AC50 is 2.82 µM (active).
With `COC(=O)c1c(-c2cc(OC)c(OC)c(OC)c2)c2ccnc(OCc3ncccn3)c2c(=O)n1Cc1ccnc(C)c1`, the “activity, negative = inhibition” value is -37.4% (inactive).
Turning to `N#Cc1c(NC(=O)C(F)(F)F)sc2c3c(=O)c4ccccc4c(=O)c=3oc3ccccc3c12`, the AC50 is 0.501 µM (active).
The same measure, in the same setting: for `COc1ccc(-n2c(=O)cnc3cnc(OC)nc32)cc1` the value was “inactive”; for `CCOc1ccc(CN(C(=O)c2oc3ccccc3c2C)C2CCS(=O)(=O)C2)cc1` (stereo not given), 1.41 µM (active).
On to `COc1ccc(OC)c(NC(=O)[C@H]2CC=CC[C@H]2C(=O)O)c1`, for which the “activity, negative = inhibition” value is -9.87% (inactive).
On to `CN(C)/C=N/c1ncc(C(=O)c2ccc3ccccc3c2)s1`, for which the AC50 is 14.1 µM (active).
Same read-out and setting: for `OC(COCC1COc2ccccc2O1)CN1CCN(c2ccccc2F)CC1` (stereo not given) the value was 28.2 µM (active).
As for `N=c1nc(N2CCCCC2)cc(N)n1O`, the AC50 entry is “inactive”.
On the same count and under the same terms, for `CCn1cc(-c2nnnn2-c2ccc(Cl)cc2)c(=O)c2ccccc21` the value was 17.8 µM (active); for `O=C(COc1ccccc1C(=O)N/N=C\c1ccc(O)c(O)c1)N/N=C/c1ccc(O)c(O)c1`, 15.8 µM (active).
On to `C(=Nc1cnc2ccccc2c1)c1ccc2ccccc2n1`, for which the activity, negative = inhibition was 34% [at 11.4 µM] (inactive).
For `CO[C@H]1COC(=O)[C@@H](Cc2ccccc2)NC(=O)[C@@H](C)COC(=O)CCC[C@@H]1C`, the activity, negative = inhibition is -15.4% [at 11.4 µM] (inactive).
On to `CCCNc1c(F)c(F)c2c(C)c3ccccc3nc2c1F`, for which the AC50 was 10 µM (active).
On to `O=C(NC1CCCC1)C(c1ccsc1)N(Cc1ccccc1)C(=O)Cc1cccs1` (stereo not given), for which the AC50 is 5.01 µM (active).
As for `O=C(Nc1ccc2oc(=O)c(C(=O)O)cc2c1)Oc1ccccc1`, the activity, negative = inhibition is 18.7% [at 11.4 µM] (inactive).
Same read-out and setting: the value for `Nc1nc(NCc2ccccc2)nc(Nc2cccc(F)c2)c1[N+](=O)[O-]` was -3.88% (inactive).
As to `CCOC(=O)c1ccc(NC(=O)CC2NCCNC2=O)cc1` (stereo not given), the “activity, negative = inhibition” value is 19.3% (inactive).
As to `Cc1ccc(CS(=O)(=O)CCC(=O)N2CCOCC2)cc1`, the “activity, negative = inhibition” value was -8.97% (inactive).
In the case of `CN=c1nc(-c2ccccc2)n(-c2ccccc2)s1`, the AC50 was 3.16 µM (active).
In the case of `CN1CCN(c2ccnc(-c3ccc(N(C)C)cc3)n2)CC1`, the “activity, negative = inhibition” value was -40.7% (inactive).
Consider `O=C(NCCCN1CCN(C2CCCCC2)CC1)Nc1ccccc1C(F)(F)F`, for which the “activity, negative = inhibition” value is 33.2% (inactive).
Still for that read-out and setting: for `CCNc1ncc2nc(-c3cn(C)c4ccccc34)c(=O)n(C)c2n1` the value was -18.4% (inactive).
On to `COc1cccc(-c2nccc(NC3CCNCC3)n2)c1`, for which the “activity, negative = inhibition” value was -23% (inactive).
Take `CC1=C(C(=O)N2CCCCCC2)C2(CCC(C)CC2)OC1=O` (stereo not given): the AC50 was 10 µM (active).
In the case of `O=[N+]([O-])c1nccn1C[C@H](O)CN1CCCCC1`, the activity, negative = inhibition was 22.6% [at 11.4 µM] (inactive).
Same read-out and setting: for `COc1ncc2ncc(=O)n(CCC#N)c2n1` the value was 5.25% (inactive).
Turning to `CN(C)S(=O)(=O)c1ccc(Nc2ccc(O)c3c2C(=O)c2c([N+](=O)[O-])ccc(O)c2C3=O)cc1`, the activity, negative = inhibition is -34.2% [at 11.4 µM] (inactive).
Still for that read-out and setting: for `CCOc1ccc2nc3cc(N=Nc4ccc(N)nc4N)ccc3c(N)c2c1` the value was -6.5% [at 11.4 µM] (inactive); for `COc1cc(NC(=O)c2cc3ccccc3o2)c(OC)cc1Br`, 39.4% (inactive).
Consider `CN(C)c1ccc(-c2cncnc2NCc2cccs2)cc1`, for which the AC50 is 0.631 µM (active).
The same measure, in the same setting: the value for `CC(C)(C)c1cccc(Oc2nn[nH]n2)c1` was 7.94 µM (active).
For the molecule `CCCCOc1ccc(C(=O)N/C(=C\c2ccc(OC)cc2)C(=O)OCc2ccco2)cc1`, the AC50 was 3.98 µM (active).
On the same count and under the same terms, for `COc1ccccc1N1CCN(CCCNc2cc(=O)n(C)c(=O)n2C)CC1` the value was “inactive and 7.94 µM (active)”; for `CC(=O)NCCn1c(SCC(=O)NCc2ccco2)nc2ccccc2c1=O`, 1.12 µM (active).
As to `Cc1ccc(-c2c(C#N)c(N)n(-c3ccccc3)c(=O)c2C#N)cc1`, the “activity, negative = inhibition” value is -29.3% (inactive).
As to `COC(=O)c1sccc1NC(=O)CSc1ccc(Cl)cc1`, the AC50 was 7.08 µM (active).
`COc1cccc(-c2nc(N(C)Cc3ccco3)c3ccccc3n2)c1`: the AC50 was 20 µM (active).
